# Shown are actives, neighbours in structure and some others; about 1.8% of the full set was active somewhere.
# eIF4H FP inh: inhibitors of RNA binding by human eIF4H. Q15056. eIF4H fluorescence polarization binding assay. inhibition, % at 35 µM. 0.94% of 290,000 active;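 further: calls also rest on retests at 20 µM and on dose response follow-up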
# MLLE-PAM2 inh: blocks PAM2 peptide binding to the PABP1 MLLE domain. P11940. GST-MLLE / FITC-PAM2 fluorescence polarization. inhibition, % at 20 µM. 0.36% of 360,000 active. AID 588489; in the data active means inhibition above about 35%, passing the limit was not always enough;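 further: plate controls were DMSO wells with GST-MLLE for no effect and wells lacking GST-MLLE protein for full effect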
# MEX-5 binding: C. elegans MEX-5 TCR-2 RNA binding activity; 0.38% of 300,000 active; activity score (negative = inhibition of binding), % at 10 µM; MEX-5/FITC-TCR2 RNA binding, fluorescence polarization; active compounds read low; Q9XUB2;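 active means inhibition past about -25% in most replicates, and total fluorescence under double the plate's negative control median, limit read from the data; inconclusive means replicates evenly split on the limit, or fluorescence at least double controls; inactive means too little inhibition in most replicates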;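 further: 0% = DMSO and -100% = 5 µM competing unlabeled TCR2 RNA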
# Target sequence (Q9XUB2 whole entry, looked up): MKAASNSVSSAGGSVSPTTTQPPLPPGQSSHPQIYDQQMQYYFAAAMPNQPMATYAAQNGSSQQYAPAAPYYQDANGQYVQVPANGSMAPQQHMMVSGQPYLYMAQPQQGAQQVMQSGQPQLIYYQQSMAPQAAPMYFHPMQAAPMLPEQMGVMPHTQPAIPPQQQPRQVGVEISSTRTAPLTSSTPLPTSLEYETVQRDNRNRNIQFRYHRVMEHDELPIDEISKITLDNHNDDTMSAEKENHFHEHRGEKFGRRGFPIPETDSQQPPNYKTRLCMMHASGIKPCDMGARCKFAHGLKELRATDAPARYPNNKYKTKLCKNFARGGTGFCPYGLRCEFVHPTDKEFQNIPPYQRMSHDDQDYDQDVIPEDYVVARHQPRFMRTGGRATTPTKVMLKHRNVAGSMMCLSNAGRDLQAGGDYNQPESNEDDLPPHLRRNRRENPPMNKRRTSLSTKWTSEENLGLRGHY
# PABP FP inh: PABP-poly(A) binding inhibition. PABP-poly(A) RNA binding, fluorescence polarization. calls only at 35 µM. 1% of 290,000 active. AID 2014;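 further: calls also rest on retests at 20 µM and on dose response follow-up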
# EBV gp42 inh: blocks Epstein-Barr virus glycoprotein 42 binding; Q1HVG2; Fluorescence polarization binding assay, mP read-out; inhibition, % (tested at 21.74 µM); 0.42% of 220,000 active; AID 1085; in the data active means inhibition above about 50%
# Starred values were filed as active, the others as inactive; i = inactive; ? = inconclusive; / = no result shown; + = active, no number. Unless noted, how the calls were made is not given here.
SMILES,eIF4H FP inh,MLLE-PAM2 inh,MEX-5 binding,PABP FP inh,EBV gp42 inh
CC(=O)c1c(C)[nH]c(C(=O)OCC(=O)Nc2ccccc2Cl)c1C,-1,-22,-1,i,-21
O=C(c1[nH]c(C(F)(F)F)nc1-c1ccccc1)N1CCc2ccccc2C1,/,2,/,/,/
CC1(Oc2ccccc2-c2ccno2)CCN(Cc2csc3ccccc23)C1 (stereo not drawn),/,-9,/,/,/
CC(=O)NC(c1ccccc1)c1nc(-c2cccs2)cs1 (stereo not drawn),/,-3,/,/,/
CCOc1ccccc1CNC(=O)c1cc2occc2n1C,?,2,1,+,-18
COc1ccc(Cl)cc1Cn1c(C)c(C(=O)NCc2ccc(F)cc2)sc1=O,/,-10,/,/,/
Cc1c(C(=O)NCc2ccccc2C(F)(F)F)sc(=O)n1Cc1ccc(F)cc1,/,3,/,/,/
COc1ccc(CN=Cc2[nH]c3ccc(Br)c(Cl)c3c2O)cc1,20,9,-9,i,-35
Cc1sc2nc3ccc(NCc4ccco4)nn3c(=O)c2c1C,24,41*,/,i,11
CN1CC=C2C(C#N)=C(N)C(C#N)(C#N)C(c3ccsc3)C2C1 (stereo not drawn),?,122,?,?,24
CN1OC[C@@H]2CN(C(=O)NC3CCCCC3)[C@H](c3ccc(N4CCCCC4)cc3)C[C@@H]21,/,-14,/,/,/
CC1=C(C(=O)N2CCOCC2)CC(CC(=O)NC(c2ccccc2)c2ccccc2)C(=O)N1Cc1ccc(F)cc1 (stereo not drawn),/,-3,/,/,/
CCn1c(/C=C/Nc2ccccc2)[n+](CC)c2cc(Cl)c(Cl)cc21,-5,-121,0,i,-9
Cc1cc[n+](C2=C([O-])c3ccccc3C(=O)/C2=N\S(=O)(=O)c2cccs2)cc1C,8,4,-34*,i,-4
CCCOc1ccc(Cc2nn3c(=O)/c(=C/c4ccco4)sc3nc2=O)cc1,84*,2,6,+,-12
COc1ccc(/C=c2\sc3nc(-c4ccccc4OC)nn3c2=O)c(OC)c1,-1,51*,-33*,i,16
O=C(O)c1ccc(NCc2ccncc2)cc1,5,-10,2,i,-5
FC(F)(F)c1ccccc1NC(=S)Nc1cccc2cnccc12,94*,7,/,+,-16
N#C/C(=C\c1ccc(OCc2ccc(C(=O)O)cc2)cc1)C(=O)NCc1ccccc1,14,-10,3,i,/
COc1ccc(/C=N/NC2=NCCCCC2)cc1,-23,6,-1,i,-6
Clc1ccccc1OCCNc1nc(NCC2CC2)nc2ccsc12,/,5,/,/,/
CCOC(=O)CSc1nc2c(c(=O)[nH]c(=O)n2C)n1C/C=C(/C)Cl,2,37*,0,i,-23
Cc1cc(C)c(S(=O)(=O)/N=C2/C=C(Sc3ncn[nH]3)C(=O)c3ccccc32)cc1C,7,45*,/,i,-36
CC(=O)NC(c1ccccc1)c1nc(-c2cc3ccccc3o2)cs1 (stereo not drawn),/,-7,/,/,/
CC1=Nc2ccc(C)cc2/C1=C/c1c(N)n2nc(CC(=O)N3CCOCC3)sc2nc1=O,5,-61,-52*,i,/
SMILES,eIF4H FP inh,MLLE-PAM2 inh,MEX-5 binding,PABP FP inh,EBV gp42 inh
COc1ccc(C2=NC(=O)/C(=C\c3cc(OC)c(OC)c(OC)c3)O2)cc1,-6,61*,/,i,-13
COc1ccc(N(C)S(=O)(=O)c2cccc(C(=O)OCC(=O)Nc3cc(C)ccc3OC)c2)cc1,/,-8,/,/,/
CC1CCCCC1NC(=O)COC(=O)c1c2c(nc3ccccc13)/C(=C/c1ccco1)CC2 (stereo not drawn),88,-22,-2,i,10
O=C1C=C(C2OC(CO)C(O)C2O)C(=O)N1 (stereo not drawn),/,43*,/,/,/
CCc1nc2ccc(C(=O)NCCCN3CCCC3=O)cn2c1N(CC)Cc1cccc(Br)c1,/,3,/,/,/
CNc1ncnc2c1ncn2[C@H]1CN(Cc2ccc(F)cc2)C[C@@H](CO)O1,/,-3,/,/,/
CN(C)CCNC(=O)c1cccc(-c2cnc3c(NC=O)cc(/C=C/c4ccccc4)cn23)c1,/,-15,/,/,/
Nc1nn(S(=O)(=O)c2ccccc2)cc1-c1cccc([N+](=O)[O-])c1,+,10,-2,+,15
Cn1nnnc1SCC(=O)Nc1ccccc1Br,-2,9,0,i,/
Cc1sc2nc(COC(=O)c3ccc(N4CCCC4)c([N+](=O)[O-])c3)[nH]c(=O)c2c1C,?,-84,-5,+,7
CCN(CC(=O)Nc1c(F)cccc1F)C(=O)CNC(=O)c1ccc2c(c1)OCO2,42,6,-1,+,/
COc1cccc(C2C(C#N)=C(N)Oc3cc(C)n(Cc4ccco4)c(=O)c32)c1 (stereo not drawn),51*,-49,0,+,-11
COc1ccc(-c2cc3ccccc3n2CC(O)Cn2nc(C)cc2C)cc1 (stereo not drawn),78*,39,-4,+,23
C[C@H]1CN([C@@H](C)CO)S(=O)(=O)c2ccc(Br)cc2O[C@@H]1CN(C)Cc1cccc(F)c1,/,8,/,/,/
CCCn1nnc(NC(=S)NC(=O)/C=C/c2ccco2)n1,80*,21,-6,+,0
Cc1ccc(C(=O)C2CC2)c(C)c1,/,11,/,/,/
COc1ccc(OCc2cc(C(=O)O)c(C)o2)cc1,?,/,0,+,-5
O=C(CCl)Nc1nc(-c2ccco2)c(-c2ccco2)s1,98,-21,/,i,6
Cc1ccc(C(N)=S)c(C)c1,/,40*,1,/,-27
CCN(CC)CCCC(C)NC(=O)c1ccc(C(F)(F)F)cc1 (stereo not drawn),+,-4,-2,+,-22
COc1ccc2[nH]c3c(=O)n(Cc4ccc(C(=O)NCC5CCCO5)cc4)c(=S)[nH]c3c2c1 (stereo not drawn),61*,-36,-2,+,1
CC(C)(C)N1CC(c2nc3ccccc3n2Cc2ccc(Cl)cc2)CC1=O (stereo not drawn),4,-6,1,i,5
CNc1cc(C)nc(N2CCOCC2)n1,92*,3,1,i,-3
Nc1nnc(CC(=O)N/N=C/c2ccc(-c3cccc(C(=O)O)c3)o2)s1,76*,0,-10,i,-11
CCc1nc(SCC(=O)c2ccc3c(c2)OCCO3)c2ccccc2n1,-11,26,1,i,0
SMILES,eIF4H FP inh,MLLE-PAM2 inh,MEX-5 binding,PABP FP inh,EBV gp42 inh
Cc1noc(C)c1NC(=O)N(C)C[C@@H]1Oc2ncc(Br)cc2C(=O)N([C@@H](C)CO)C[C@H]1C,/,6,/,/,/
CCOc1ccc2[nH]c(SCC(=O)OC)c([N+](=O)[O-])c2c1,54*,54*,0,+,28
NS(=O)(=O)c1ccc(NC(=S)Nc2ccc(S(=O)(=O)N3CCCC3)cc2)cc1,11,43*,4,i,-12
CCN(CC)c1ccc2cc(-c3nnc(-c4ccccc4)o3)c(=O)oc2c1,?,i,?,i,21
CN(C)c1ccc(/C=C(\C#N)C(=O)c2ccccc2)cc1,?,i,?,?,-70
CCc1nc2c(OCC3CCCCC3)cccn2c1N(C=O)Cc1ccc(OC)cc1,/,-2,/,/,/

# Assay outcomes as filed in PubChem.
